The text below walks through data of PubChem BioAssay (NCI).

About 83,000 compounds went through this panel and 20% of them were active in at least one assay; those are over-represented in the sample as a whole.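 Single-dose data. Exposure time 48 hours. Values below 10 considered active.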 A number with no mark means an inactive call. Activity calls are given as the source filed them.

Test systems include NCI-H23 lung; NCI-H226 lung; NCI-H322M lung; HOP-62 NSCLC; NCI-H460 lung; HOP-92 NSCLC; NCI-H522 lung; A549/ATCC NSCLC; 786-0 renal; COLO 205 colon; DU-145 prostate; K-562 leukemia; MALME-3M melanoma; MDA-MB-231 breast; RXF 393 renal; SF-268 CNS; SF-295 CNS; SF-539 CNS; UACC-257 melanoma; M14 melanoma.
Common to all, as to assay: NCI-60 one-dose screen, 48 h (100 = growth as untreated, 0 = no growth, -100 = all killed)
What all share (details): 10 µM unless noted

On to `Oc1[nH]c2ccc(Cl)cc2c1N=Nc1nc(N=Nc2c(O)[nH]c3ccc(Cl)cc23)nc(N2CCCCC2)n1`, for which the growth in the assay on NCI-H23 lung is 27.3%; in the assay with NCI-H226 lung, 63.4%; in the assay with NCI-H322M lung, 59.4%; in the assay on HOP-62 NSCLC, 94%; in the assay with NCI-H460 lung, 78%; in the assay with HOP-92 NSCLC, 125%. Besides, the growth in the assay with NCI-H522 lung was 45.2%; in the assay on A549/ATCC NSCLC, 60.4%; in the assay with 786-0 renal, 66%; in the assay on COLO 205 colon, 66.6%; in the assay with DU-145 prostate, 68%; in the assay with K-562 leukemia, 39.3%. Moreover, the growth in the assay with MALME-3M melanoma is 58.8%; with MDA-MB-231 breast it was 64.5%; with RXF 393 renal, 86.8%; in the assay on SF-268 CNS, 54.5%; in the assay with SF-295 CNS it was 24.3%; in the assay with SF-539 CNS, 79.5%. Further, the growth was 105% in the assay on UACC-257 melanoma and 81.1% in the assay with M14 melanoma.

As to `NS(=O)(=O)c1ccc(Nc2nc(N/N=C/c3ccc4c(c3)OCO4)nc(Nc3ccccc3)n2)cc1`, the growth is 25.1% with NCI-H23 lung; 65% in the assay on NCI-H226 lung; 61.3% in the assay on NCI-H322M lung; 29% with HOP-62 NSCLC; 2.83% (active) in the assay with NCI-H460 lung; 66% in the assay on HOP-92 NSCLC. For the same compound, the growth is 60.8% in the assay on NCI-H522 lung; 74.7% with A549/ATCC NSCLC; 61.1% in the assay on 786-0 renal; 49.7% with COLO 205 colon; 41% with DU-145 prostate; 33.2% in the assay with K-562 leukemia. In addition, the growth in the assay with MALME-3M melanoma is 58.6%; with MDA-MB-231 breast, 59.6%; with RXF 393 renal, 22.4%; in the assay on SF-268 CNS it was 42.6%; with SF-295 CNS, 64.5%; with SF-539 CNS, 16.7%. The growth is 84.6% with UACC-257 melanoma and 38.7% with M14 melanoma.

Consider `COc1ccc([C@H]2C(=O)N(c3cc(OC)c(OC)c(OC)c3)[C@@H]2c2ccc(OC)c(O)c2)cc1`, for which the growth in the assay on NCI-H23 lung is 24.4%; in the assay on NCI-H226 lung, 41.8%; with NCI-H322M lung, 43.3%; with HOP-62 NSCLC it was 26.7%; in the assay on NCI-H460 lung, 4.38% (active); in the assay with HOP-92 NSCLC, 6.76% (active). Also, the growth with NCI-H522 lung is -49.2% (active); in the assay on A549/ATCC NSCLC it was 21.6%; in the assay on 786-0 renal it was 6.39% (active); in the assay on COLO 205 colon, -76.1% (active); with DU-145 prostate, 16.7%; in the assay on K-562 leukemia, 9.93% (active). For the same compound, the growth in the assay on MALME-3M melanoma was 67.8%; with MDA-MB-231 breast it was 17.5%; in the assay on RXF 393 renal it was 6.67% (active); in the assay on SF-268 CNS, 29.1%; in the assay on SF-295 CNS it was 18.5%; in the assay with SF-539 CNS it was -1.89% (active). The growth in the assay on UACC-257 melanoma was 58.1%; in the assay with M14 melanoma, 4.54% (active).

For the compound `Cc1csc(/N=C(N)/N=C(\N)c2cccs2)n1`, the growth with NCI-H23 lung was 90.5%; in the assay on NCI-H226 lung, 99.1%; with NCI-H322M lung, 100%; in the assay with HOP-62 NSCLC, 103%; in the assay on NCI-H460 lung, 104%; in the assay with HOP-92 NSCLC, 69.1%. Further, the growth was 98.9% in the assay on NCI-H522 lung; 102% with A549/ATCC NSCLC; 112% with 786-0 renal; 109% in the assay on COLO 205 colon; 110% in the assay with DU-145 prostate; 95.7% in the assay with K-562 leukemia. In addition, the growth was 102% with MALME-3M melanoma; 99.5% with MDA-MB-231 breast; 106% in the assay with RXF 393 renal; 103% with SF-268 CNS; 113% in the assay on SF-295 CNS; 99.1% in the assay on SF-539 CNS. The growth is 104% with UACC-257 melanoma and 99.1% in the assay with M14 melanoma.

As for `CCOC(=O)c1c(NC(=O)c2ccc(C(F)(F)F)cc2)sc2c(CN3CCN(C)CC3)c(O)ccc12`, the growth is 56.4% with NCI-H23 lung; -6.63% (active) in the assay on NCI-H226 lung; 10.2% in the assay with NCI-H322M lung; -78.6% (active) in the assay with HOP-62 NSCLC; -70.7% (active) in the assay on NCI-H460 lung; 24.2% in the assay with HOP-92 NSCLC. The growth with NCI-H522 lung was -21.3% (active); in the assay with A549/ATCC NSCLC it was -74.8% (active); with 786-0 renal, -93.6% (active); in the assay on COLO 205 colon, -67.5% (active); in the assay with DU-145 prostate it was -39.1% (active); with K-562 leukemia, -57.5% (active). The growth is -56.9% (active) in the assay with MALME-3M melanoma; -43.3% (active) with MDA-MB-231 breast; -86% (active) in the assay on RXF 393 renal; -49.5% (active) in the assay on SF-268 CNS; -58% (active) in the assay on SF-295 CNS; -89.7% (active) with SF-539 CNS. In addition, the growth in the assay with UACC-257 melanoma was -13.5% (active); with M14 melanoma, -26.1% (active).

Take `Cn1cc(-c2nnc(N)nc2-c2c[nH]c3ccc(Br)cc23)c2cc(Br)ccc21`: the growth with NCI-H23 lung is 98.3%; in the assay on NCI-H226 lung, 112%; in the assay with NCI-H322M lung, 104%; in the assay on HOP-62 NSCLC, 106%; in the assay with NCI-H460 lung, 107%; in the assay on HOP-92 NSCLC it was 111%. Moreover, the growth in the assay with NCI-H522 lung was 85.7%; with A549/ATCC NSCLC it was 104%; in the assay on 786-0 renal, 89.5%; with COLO 205 colon, 116%; with DU-145 prostate it was 109%; with K-562 leukemia it was 105%. Besides, the growth with MALME-3M melanoma was 108%; with MDA-MB-231 breast, 98.7%; in the assay with RXF 393 renal, 93.1%; with SF-268 CNS it was 106%; in the assay on SF-295 CNS, 100%; in the assay with SF-539 CNS it was 102%. The growth in the assay with UACC-257 melanoma was 108%; in the assay with M14 melanoma it was 102%.

In the case of `Cc1nc(N)sc1-c1csc(Nc2ccc(C(F)(F)F)cc2)n1`, the growth is 34.4% in the assay on NCI-H23 lung; 37.4% in the assay on NCI-H226 lung; 61.4% in the assay with NCI-H322M lung; 47.3% in the assay on HOP-62 NSCLC; 25.1% in the assay with NCI-H460 lung; 37.3% in the assay with HOP-92 NSCLC. Also, the growth was -56.3% (active) in the assay on NCI-H522 lung; 45.1% in the assay with A549/ATCC NSCLC; 38.6% in the assay on 786-0 renal; 19.6% in the assay with COLO 205 colon; 35.8% in the assay on DU-145 prostate; 22.5% in the assay with K-562 leukemia. For the same compound, the growth was 10.1% in the assay on MALME-3M melanoma; 20.1% in the assay on MDA-MB-231 breast; 18.3% with RXF 393 renal; 49.5% with SF-268 CNS; 7.89% (active) with SF-295 CNS; 27.1% in the assay on SF-539 CNS. The growth is 37.2% with UACC-257 melanoma and 28.4% with M14 melanoma.
